In PubChem BioAssay (EPA / NIEHS) one finds AC50 and outcome data, which are given here for 13 molecules.

“And” between values parts separate entries of the source, which are not always exact repeats. Identical values can stand only once. Some structures have more than one record in an assay (separate samples or runs), and their calls can disagree. The source made the active and inactive calls. Rule for the calls: active = hit-call score of the fitted dose curve at least 0.9, where 1 is the maximum; inactive = score below 0.9.

Assay [1] can be described thus: ATG_PXRE_CIS: Attagene CIS-FACTORIAL HepG2 Assay for human Pregnane X Receptor Element (PXRE) (AID 2282957). The following applies: HepG2 Attagene CIS-FACTORIAL PXRE reporter, mRNA; actives raise or lower the signal. The essentials: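 Cells: HepG2, transiently transfected reporter units under cis promoter control. Exposure: 24 h. Detection: reporter mRNA via RT-PCR/CE fluorescence; bidirectional fitting, DMSO-referenced.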

Assay [2] is described as follows: ATG_PPRE_CIS: Attagene CIS-FACTORIAL HepG2 Assay for human Peroxisome Proliferator-activated Response Element (PPRE) (AID 2282958). Particulars: HepG2 PPRE cis-element reporter, Attagene transcription factor profiling; actives raise or lower the signal. The gist of the method: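 HepG2 cells are transiently transfected with multiplexed cis-promoter reporter units to report endogenous PPAR activity. After 24 h dosing, reporter mRNA is read by RT-PCR and capillary electrophoresis. Fitting is bidirectional against DMSO.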

Assay [3] is described as follows: ATG_RORE_CIS: Attagene CIS-FACTORIAL HepG2 Assay for human RAR-related Orphan Receptor Element (RORE) (AID 2282959). Particulars: HepG2 Attagene cis-factorial RORE reporter, mRNA; actives raise or lower the signal. The essentials: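 HepG2 cells carrying transiently transfected cis-regulated reporter units; RORE-driven reporter mRNA quantified 24 h post-dosing by RT-PCR, 6-FAM primer extension, HpaI digestion and capillary electrophoresis. Bidirectional fit versus DMSO.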

A short description of assay [4]: ATG_Sox_CIS: Attagene CIS-FACTORIAL HepG2 Assay for human SRY-box transcription factor (SOX) (AID 2282960). Particulars: HepG2 Attagene cis-factorial SOX reporter, mRNA; actives raise or lower the signal. The gist of the method: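 HepG2 cells transiently transfected with multiple cis-regulated reporter units, then dosed for 24 h. Reporter mRNA quantified by RT-PCR, fluorescent labelling, HpaI digestion and capillary electrophoresis; bidirectional fit versus DMSO.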

The target of assay [5] is Transcription factor Sp1 (Homo sapiens) (UniProt P08047). Description: ATG_Sp1_CIS: Attagene CIS-FACTORIAL HepG2 Assay for human Specificity Protein 1 (Sp1) (AID 2282961). The following applies: HepG2 Sp1 cis-reporter transcription, actives raise or lower the signal. The gist of the method:
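HepG2 cells transiently transfected with multiplexed cis-regulated reporter constructs, chemical exposure 24 h. Reporter mRNA quantified by RT-PCR with capillary electrophoresis; bidirectional fit relative to DMSO.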

Assay [6] in a line: ATG_SREBP_CIS: Attagene CIS-FACTORIAL HepG2 Assay for human Sterol Regulatory Element Binding (SREBP) (AID 2282962). Particulars: HepG2 Attagene cis-factorial SREBP reporter, mRNA; actives raise or lower the signal. The gist of the method:
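Twenty-four hours after chemical dosing of transfected HepG2 cultures, reporter RNA was converted to cDNA, amplified, end-labelled with 6-FAM and resolved by capillary electrophoresis. Responses were fitted relative to DMSO.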

Assay [7] concerns the target Signal transducer and activator of transcription 3 (Homo sapiens) (UniProt P40763). Description: ATG_STAT3_CIS: Attagene CIS-FACTORIAL HepG2 Assay for human Signal Transducer and Activator of Transcription 3 (STAT3) (AID 2282963). Particulars: HepG2, Attagene cis-factorial STAT3 reporter transcription; actives raise or lower the signal. The essentials: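 Endogenous STAT3-responsive cis-element activity was read in transiently transfected HepG2 cells after 24 h treatment. Reporter transcripts were quantified via RT-PCR and capillary electrophoresis, with DMSO as negative control and bidirectional curve fitting.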

Assay [8] can be described thus: ATG_TA_CIS: Attagene CIS-FACTORIAL HepG2 Assay for human TA Basal Promoter (AID 2282964). The following applies: HepG2 Attagene CIS-factorial TA basal promoter reporter; actives raise or lower the signal. The gist of the method: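 Background-control readout: TA basal promoter reporter mRNA, fitted in both directions relative to DMSO. Measured by RT-PCR and capillary electrophoresis 24 hours after treating HepG2 human liver cells transiently carrying multiplexed cis-regulated reporter constructs.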

Assay [9] is described as follows: ATG_TCF_b_cat_CIS: Attagene CIS-FACTORIAL HepG2 Assay for human T-Cell-Factor with beta-catenin (TCF/b-cat) (AID 2282965). Particulars: HepG2 TCF/beta-catenin cis-reporter transcription, actives raise or lower the signal. The gist of the method:
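Endogenous transcription factor activity is captured through cis-promoter reporter constructs transiently introduced into human HepG2 liver cells. Induced reporter mRNA is measured after 24 h and fitted bidirectionally relative to DMSO.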

Assay [10] in a line: ATG_TAL_CIS: Attagene CIS-FACTORIAL HepG2 Assay for human TAL Basal Promoter (AID 2282966).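 Note: background control endpoint measuring basal TAL promoter reporter mRNA not a specific factor.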 The following applies: HepG2 Attagene cis-factorial TAL promoter reporter; actives raise or lower the signal. The essentials:
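RT-PCR plus capillary electrophoresis quantifies reporter mRNA induction in transiently transfected HepG2 cells after 24 h chemical treatment. DMSO serves as negative control and baseline for bidirectional fitting.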

Chain of Signal transducer and activator of transcription 3 (Homo sapiens) (P40763 whole entry, looked up): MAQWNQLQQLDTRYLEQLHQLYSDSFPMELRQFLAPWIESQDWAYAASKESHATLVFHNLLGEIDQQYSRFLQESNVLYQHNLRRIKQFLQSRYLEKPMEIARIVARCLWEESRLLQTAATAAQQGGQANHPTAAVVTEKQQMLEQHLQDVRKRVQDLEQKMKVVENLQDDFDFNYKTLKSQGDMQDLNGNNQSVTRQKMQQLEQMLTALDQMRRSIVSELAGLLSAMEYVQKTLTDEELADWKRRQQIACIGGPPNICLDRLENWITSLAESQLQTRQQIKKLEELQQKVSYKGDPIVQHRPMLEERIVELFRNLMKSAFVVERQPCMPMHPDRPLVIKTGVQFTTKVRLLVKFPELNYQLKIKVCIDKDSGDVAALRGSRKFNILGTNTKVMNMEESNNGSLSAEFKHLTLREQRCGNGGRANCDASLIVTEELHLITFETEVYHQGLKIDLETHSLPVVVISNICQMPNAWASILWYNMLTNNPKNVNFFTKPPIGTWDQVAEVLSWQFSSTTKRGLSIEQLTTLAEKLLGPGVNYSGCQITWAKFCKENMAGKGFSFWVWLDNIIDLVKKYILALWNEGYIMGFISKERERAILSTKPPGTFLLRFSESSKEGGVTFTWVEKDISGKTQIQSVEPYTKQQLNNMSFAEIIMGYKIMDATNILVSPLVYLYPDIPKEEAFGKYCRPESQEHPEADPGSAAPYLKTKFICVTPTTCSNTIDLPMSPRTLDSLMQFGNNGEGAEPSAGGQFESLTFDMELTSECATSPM
Chain of Transcription factor Sp1 (Homo sapiens) (P08047 whole entry, looked up): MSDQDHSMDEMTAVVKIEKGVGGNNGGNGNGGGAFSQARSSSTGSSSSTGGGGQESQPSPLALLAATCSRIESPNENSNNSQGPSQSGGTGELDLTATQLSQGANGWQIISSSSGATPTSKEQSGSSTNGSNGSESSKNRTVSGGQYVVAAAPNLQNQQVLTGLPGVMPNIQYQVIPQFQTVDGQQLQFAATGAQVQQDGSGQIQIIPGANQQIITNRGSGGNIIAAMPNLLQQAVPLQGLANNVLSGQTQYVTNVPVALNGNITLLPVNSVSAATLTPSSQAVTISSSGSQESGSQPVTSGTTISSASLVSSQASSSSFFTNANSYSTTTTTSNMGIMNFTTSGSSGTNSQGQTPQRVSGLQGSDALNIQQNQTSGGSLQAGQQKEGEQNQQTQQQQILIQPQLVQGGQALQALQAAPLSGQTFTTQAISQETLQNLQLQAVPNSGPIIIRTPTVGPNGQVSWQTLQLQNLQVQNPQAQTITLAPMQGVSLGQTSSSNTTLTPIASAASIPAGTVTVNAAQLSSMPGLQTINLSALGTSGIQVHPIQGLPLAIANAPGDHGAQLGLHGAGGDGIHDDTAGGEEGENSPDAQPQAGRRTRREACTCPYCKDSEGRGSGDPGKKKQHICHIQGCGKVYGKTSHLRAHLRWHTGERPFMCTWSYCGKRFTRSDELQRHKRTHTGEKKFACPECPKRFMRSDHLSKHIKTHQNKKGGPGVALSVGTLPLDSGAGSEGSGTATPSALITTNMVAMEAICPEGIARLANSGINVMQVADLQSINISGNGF

For orientation: AC50 means the concentration giving half of the maximal activity seen. For `CCN(Cc1c(F)cccc1Cl)c1c([N+](=O)[O-])cc(C(F)(F)F)cc1[N+](=O)[O-]`, in assay [1], the AC50 is 1.26 µM (active). For the same molecule, the outcome in assay [2], in [3], in assay [4], in assay [5], in assay [6] and in [7] was inactive. Moreover, the molecule was classed as inactive in assay [8], in assay [9] and in [10].
Turning to `COC(=O)c1c(Cl)nn(C)c1S(=O)(=O)NC(=O)Nc1nc(OC)cc(OC)n1`, the call in assay [1], in [2], in assay [3], in assay [4], in assay [5] and in assay [6] was inactive. Also, the molecule was called inactive in assay [7], in assay [8], in assay [9] and in [10].
As to `CCOC(=O)COc1cc(-n2ncc(C(F)(F)F)c(C)c2=O)c(F)cc1Cl`, in assay [1], the AC50 is 28.5 µM (active). The molecule was called inactive in assay [2], in assay [3], in [4], in assay [5], in assay [6] and in assay [7]. Moreover, the call in assay [8], in assay [9] and in [10] was inactive.
For `c1ccc(Nc2ccccc2)cc1`, the AC50 is 64 µM (active) and 37.5 µM (active) in assay [1]; 20.6 µM (active) in assay [2]. Moreover, the molecule was called inactive in assay [2], in [3], in assay [4], in assay [5], in [6] and in assay [7]. Besides, the outcome in [8], in [9] and in assay [10] was inactive.
Take `CC(C)CCCCCCc1ccc(O)cc1`: the AC50 is 2.88 µM (active) [middle of 4 runs] in assay [1]; 11.1 µM (active) in [2]; 17.8 µM (active) and 17.5 µM (active) in assay [4]; 19.4 µM (active) and 16.2 µM (active) in assay [5]; 20.2 µM (active) in assay [6]; 20.3 µM (active) in assay [8]. For the same molecule, the AC50 in [9] is 15.2 µM (active) and 16.8 µM (active) and 17.4 µM (active). In addition, the outcome in assay [2], in [3], in [4], in assay [5], in [6] and in [8] was inactive. Besides, the molecule was called inactive in [9] and in assay [10].
Turning to `COC(=O)c1ccccc1C(=O)O`, the call in assay [1], in assay [2], in [3], in assay [4], in assay [5] and in assay [6] was inactive. Further, the result in [7], in [8], in assay [9] and in [10] was inactive.
In the case of `O=C(Nc1ccc([N+](=O)[O-])cc1Cl)c1cc(Cl)ccc1O`, the AC50 in [1] is 0.426 µM (active); in [3], 1.19 µM (active); in assay [5], 700 nM (active); in [6], 0.7 µM (active). The outcome in [2], in assay [4], in [8], in assay [9] and in [10] was inactive.
Consider `C[C@]12C[C@H](O)[C@H]3[C@@H](CCC4=CC(=O)CC[C@@]43C)[C@@H]1CC[C@@H]2C(=O)CO`, for which the AC50 in [1] was 32.7 µM (active) [middle of 4 runs]. The molecule was classed as inactive in assay [2], in assay [3], in assay [4], in assay [5], in [6] and in assay [7]. Besides, the result in [8], in assay [9] and in assay [10] was inactive.
Consider `CSC(=O)c1cccc2nnsc12`, for which the AC50 in assay [1] is 49.4 µM (active). In addition, the molecule was called inactive in assay [2], in [3], in assay [4], in assay [5], in assay [6] and in assay [8]. In addition, the result in assay [9] and in assay [10] was inactive.
Regarding `CCC(C)OC(=O)N1CCCCC1CCO` (stereo unspecified), the AC50 in assay [1] was 20.7 µM (active) and 15 µM (active). The result in [2], in [3], in assay [4], in assay [5], in [6] and in assay [7] was inactive. Further, the result in assay [8], in assay [9] and in assay [10] was inactive.
As for `S=C(S)NCCNC(=S)S.[Mn+2].[S-]C([S-])=NCCN=C([S-])[S-].[Zn+2]`, the AC50 in assay [1] is 13.2 µM (active) and 13 µM (active) and 12.9 µM (active); in assay [3], 19.6 µM (active); in assay [4] it was 16.5 µM (active) and 23 µM (active) and 22.3 µM (active); in [9], 20 µM (active) and 27.8 µM (active) and 26.9 µM (active). Also, the call in assay [1], in assay [3], in assay [4], in assay [5], in [6] and in assay [8] was inactive. In addition, the call in [9] and in assay [10] was inactive.
For `CCN(CC)C(=O)c1cccc(C)c1`, in assay [1], the AC50 was 40.2 µM (active). For the same molecule, the outcome in [1], in assay [2], in assay [3], in [4], in assay [5] and in [6] was inactive. For the same molecule, the call in assay [8], in assay [9] and in [10] was inactive.
Consider `CC(=O)S[C@@H]1CC2=CC(=O)CC[C@]2(C)[C@H]2CC[C@@]3(C)[C@@H](CC[C@@]34CCC(=O)O4)[C@H]12`, for which the AC50 in [1] is 7.65 µM (active) [middle of 4 runs]; in [2], 2.4 µM (active); in assay [5], 26.3 µM (active) and 4.58 µM (active); in assay [6] it was 100 µM (active); in assay [8] it was 182 µM (active); in assay [9], 39.1 µM (active). Moreover, the result in assay [1], in assay [2], in assay [3], in [4], in assay [5] and in [6] was inactive. For the same molecule, the outcome in [8], in [9] and in [10] was inactive.
